Screens from PubChem.
Shiga inhibitor: A qHTS for Small Molecule Inhibitors of Shiga Toxin; Vero cells, Shiga toxin protein synthesis inhibition reporter; inhibition, % at 38.7 µM; 290,000 tested, 9.2% active; in the data active = inhibition mostly above about 28%, no sharp cut-off; inactive = mostly below about 43%
Pf growth 48h: Primary qHTS for delayed death inhibitors of the malarial parasite plastid, 48 hour incubation. P. falciparum luciferase growth in erythrocytes, 48 h. Potency, µM (series often up to 28.7 µM), actives largely listed as inhibitors. 310,000 tested, 5.9% active. AID 504832, 2011
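A one-generation exposure of luciferase-tagged malaria parasites in RPMI 1640/Albumax erythrocyte culture, 37 C and 5% CO2. Inhibition is inferred from decreased luminescence after adding detection reagent.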
HCV inhibitor: qHTS Assay for Inhibitors of Hepatitis C Virus (HCV); Huh7.5.1 HCVcc-Cre infection, luciferase reporter, 44 h; Potency, µM (highest dose often 41.8 µM), most hits filed as inhibitors; 340,000 tested, 3.4% active; AID 651820, 2012
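Luciferase read-out (15 sec integration) after a 15 min room-temperature substrate step quantifies HCVcc-Cre infection. Cells, 1,000 per well, had compound added 4 h post-plating, then virus at ~0.5 moi, and were cultured 44 h.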
CHX counter: Cycloheximide Counterscreen for Small Molecule Inhibitors of Shiga Toxin. max response, %. 300,000 tested, 12% active. AID 2314, 2010. cell reporter, cycloheximide protein synthesis inhibition counterscreen; in the data active = max response mostly above about 13%, no sharp cut-off; inactive = mostly below about 14%; also: read at 38.3 µM for the half of the compounds with a filed dose
Pf growth 96h: Primary qHTS for delayed death inhibitors of the malarial parasite plastid, 96 hour incubation. P. falciparum luciferase reporter growth, 96 h. Potency, µM (top dose mostly 28.7 µM), most hits filed as inhibitors. 320,000 tested, 6.9% active. AID 504834, 2011
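Erythrocytes infected with luciferase-expressing P. falciparum were dispensed at 2% hematocrit and 0.05% parasitemia (final), then incubated with compounds 96 hours at 37 C in 5% CO2. Luminescence after detection reagent addition reported growth.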
HCMV inh: qHTS Assay for inhibitors of the human cytomegalovirus (HCMV) | HFF cells, HCMV-luciferase reporter, 72 h; active compounds read low | activity change, negative = inhibition, % at 57.5 µM | 410,000 tested, 4.5% active | AID 1259415, 2018; in the data active = activity change below about -60%; inconclusive = no clear call, values can overlap the other calls; inactive = above about -39%
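Inhibition of viral replication was scored as loss of reporter luminescence in HFFs infected with HCMV-luciferase (MOI 1 PFU/cell) for 72 h; compounds tested at 2 doses, normalized to buffer and Salinomycin controls.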
Hits are given with their value; - = inactive; ? = inconclusive; . = not tested or not shown; [ ] = remark or other dose. The list is not random: actives were taken first. Their share in the collection is about 21%. Unless noted, calls follow the shape of the dose curve; as a rule, active = well fitted inhibition curve with a large enough effect; inconclusive = small, poorly fitted or top-dose-only effect, or another doubt; inactive = no such curve, though single readings can be large or run the other way.

SMILES	Shiga inhibitor	Pf growth 48h	HCV inhibitor	CHX counter	Pf growth 96h	HCMV inh
CC(C)(C)C(=O)/C(=C/c1ccncc1)n1cncn1	-	7.4µM	2.2µM	-	-	-100
Cc1nc(N)nc(N)c1/C=C/C(C)(C)c1ccc(Cl)cc1	-	-	?	-	-	-109
c1ccc(-c2cc(-c3nn4c(-c5ccco5)nnc4s3)c3ccccc3n2)cc1	-	3.7µM	?	-	.	.
c1ccc(OCCCc2nc(-c3ccncc3)no2)cc1	-	-	-	-	-	-
CC(=O)c1ccc2noc(-c3cccc(C)c3)c2c1	-	?	-	-	-	?
Cc1cccc2c1N[C@H](/C=C/C(=O)OC(C)(C)C)C2	.	.	.	.	.	-
CCc1ccc(N(CC)C(=O)Cn2cnc3sc(C)c(S(=O)(=O)N4CCN(c5ncccn5)CC4)c3c2=O)cc1	.	.	.	.	.	-
Cc1cc([N+](=O)[O-])nn1CC(=O)N1CCN(Cc2ccccc2)CC1	-	?	-	-	10.4µM	-
CC(C)C(=O)Nc1ccc(NC(=O)c2cccc(F)c2)cn1	76	-	-	22	-	-
CCOC(=O)c1ccccc1NC(=O)c1cn(CC(C)C)c(=O)c2cc(OC)c(OC)cc12	.	.	.	.	.	-
CCCCOc1ccc(-c2ncc(N)cn2)cc1	114	-	?	53	-	-
CCCCN(C=O)c1c(CC)nc2ccc(C(=O)N3CCN(C(C)=O)CC3)cn12	.	.	.	.	.	-
C[C@@H]1CN([C@H](C)CO)C(=O)Cc2cc(NC(=O)Nc3ccccc3)ccc2O[C@@H]1CN(C)Cc1ccc2c(c1)OCO2	.	.	3.5µM	.	.	-
O=C(CCc1nc(-c2cccs2)no1)NCc1ccc(F)cc1Cl	-	.	-	-	.	-63
CCOC(=O)CCNC(C)C1COc2ccccc2O1 (stereo unspecified)	-	-	-	-	-	-
CN(C)CCn1c(=N)n(CC(O)c2ccc(Cl)c(Cl)c2)c2ccccc21 (stereo unspecified)	-	0.74µM	7.1µM	-	-	-
CCN(Cc1ccc(OC)c(COC)c1)CC1CCCN(CCc2cccc(OC)c2)C1 (stereo unspecified)	-	?	7.94µM	-	-	-74.9
CCCCn1c(C(C)NC(=O)CC)nc2ccccc21 (stereo unspecified)	-	-	-	-	-	-
COc1ccc(CNC(=O)Cn2c(=O)ccc3cc(S(=O)(=O)N4CCCC4)ccc32)cc1	.	.	.	.	.	-
OCCN1CCN(c2ncnc3scc(-c4ccc(F)cc4)c23)CC1	-	-	-	-	-	-
Cc1cccc2cc(CNCc3ccccc3)c(Cl)nc12	-	-	-	-	-	-
COc1ccc(CNC(=O)C2CCN(c3nc4ccccc4[nH]3)CC2)cc1OC	.	.	.	.	.	-
COc1cccc(C(=O)Nc2ccc3c(c2)C(=O)NC3=O)c1	-	-	-	-	-	-
COc1cc(C(CC(=O)Nc2cc(C)ccc2C)N2Cc3ccccc3C2=O)cc(OC)c1OC (stereo unspecified)	.	.	.	.	.	-
Cc1ccc(NC(=S)NCc2ccccc2)c(C)c1	-	?	-	10.0	?	-
O=C(Nc1cccc(Br)c1)c1ccc(OC2CSC2)cc1	147	-	.	43	?	.
